Compound activity (PubChem)
Only some compounds are listed: those with a hit (about 21% of all), similar ones and a draw of the others.
CHX counter = affects cycloheximide protein synthesis inhibition readout, counter-screen; max response, %; 300,000 tested, 12% active; cell reporter, cycloheximide protein synthesis inhibition counterscreen; in the data active = max response mostly above about 13%, no sharp cut-off; inactive = mostly below about 14%; note: read at 38.3 µM for the half of the compounds with a filed dose; 0% is about no effect
Pf growth 48h = P. falciparum growth inhibition at 48 hours (one generation) | P. falciparum luciferase growth in erythrocytes, 48 h | Potency, µM (titrated, usually from 28.7 µM), inactives show at the highest dose activity change, negative = inhibition, actives largely listed as inhibitors | 310,000 tested, 5.9% active; note: potency is the fitted concentration of half-maximal effect; % is set by controls: 0 for no effect and ±100 for the full control effect
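Luciferase-expressing parasites in RBCs, 2% Hct / 0.1% parasitemia final; RPMI 1640 + 0.5% Albumax; 37 C, 5% CO2, one generation; luminescence read-out, lower signal = inhibition.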
Pf growth 96h = P. falciparum growth inhibition at 96 hours; 320,000 tested, 6.9% active; Potency, µM (doses to about 28.7 µM), without a hit: at the highest dose activity change, negative = inhibition, actives largely listed as inhibitors; P. falciparum luciferase reporter growth, 96 h; note: potency is the fitted concentration of half-maximal effect; % is set by controls: 0 for no effect and ±100 for the full control effect
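Cell-based qHTS: luciferase-tagged P. falciparum in erythrocytes (2% hematocrit, 0.05% parasitemia final) incubated with compounds for 96 hours, 37 C, 5% CO2; luciferase detection reagent then added and luminescence measured.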
Shiga toxin inh = inhibitors of Shiga toxin in Vero cells | Vero cells, Shiga toxin protein synthesis inhibition reporter | AID 2315 | inhibition, % at 38.7 µM | 290,000 tested, 9.2% active; in the data active = inhibition mostly above about 28%, no sharp cut-off; inactive = mostly below about 43%; note: 0% is about no effect
NS1 function inh = blocks influenza NS1 protein function; Potency, µM (highest dose often 46.1 µM), for inactives: top-dose activity, positive = more growth; 270,000 tested, 0.4% active; AID 2326; calls by dose curve; note: potency is the fitted concentration of half-maximal effect; actives are rising curves; nearly all actives have a fitted effect of over 50% in size
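OD600 was taken as the measure of yeast growth restored by compound in an NS1-expressing S. cerevisiae strain. Cells had been washed out of glucose medium and diluted 1:100 into galactose -URA medium, pH 6.0.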
The depositor's hits bear a star; u = inconclusive; x = no result shown; [ ] = remark or other dose. Unless noted, calls come from the whole dose curve; as a rule, active = well fitted inhibition curve with a large enough effect; inconclusive = small, poorly fitted or top-dose-only effect, or another doubt; inactive = no such curve, though single readings can be large or run the other way.

SMILES	CHX counter	Pf growth 48h	Pf growth 96h	Shiga toxin inh	NS1 function inh
Cc1cc(C(=O)Nc2ccccc2Cl)c2ccccc2n1	-1.4	-3.7%	102.0%	1.1	-11.2%
Cc1ccc2nc(SCC(=O)N3CCN(C(=O)c4ccco4)CC3)[nH]c2c1	10.2	5.4%	-17.8%	11.8	-0.3%
OC(c1ccccc1)(c1ccc(F)cc1)C(c1ccccc1)N1CCOCC1 (centres undefined)	7.5	37.8%	6.57µM*	-8.3	-20.7%
COc1ccc(N2CCN(C(=O)COC(=O)c3cc(S(=O)(=O)N(C)C)ccc3N3CCCC3)CC2)cc1	x	10.4µM*	u	x	x
Cc1cc(C)cc(NC(=O)CSc2nnc(-c3ccc(S(=O)(=O)N4CCCC4)cc3)o2)c1	-3.4	u	5.22µM*	-3.2	-0.6%
Clc1ccc2nc(-c3ccccc3)c(CN3CCOCC3)n2c1	11.5	4.7%	u	54.6	-21.7%
O=C(CNC(=S)N(CCCN1CCOCC1)Cc1cccs1)NC1CCCCC1	-1.3	-14.1%	15.4%	-2.8	-0.3%
CCn1nnc(NC(=O)c2ccc(-c3ccc(Cl)cc3)o2)n1	35.9*	0.7%	-8.7%	34.9*	-0.3%
CCN(CC)CCCNC(=O)CSc1c2c(nc3cc(Cl)ccc13)CCCC2	-9.8	u	35.0%	-22.7	x
COc1ccc(C(=O)O)cc1S(=O)(=O)Nc1ccc(Oc2ccccc2)cc1	x	u	-19.3%	x	x
CCC1(c2ccc(Cl)cc2)NC(=S)N(c2ccc(C)cc2)N1 (centres undefined)	68.0*	146.5%	108.8%	90.5*	-33.9%
CCOc1ccc(NC(=O)CN(C)C(=O)c2cc(S(=O)(=O)N3CCCCC3)ccc2Cl)cc1OCC	x	-2.4%	u	x	x
Cn1c(Cc2ccccc2)nnc1SCC(=O)Nc1ccc2c(c1)OCCO2	5.9	-8.1%	x	-6.2	0.3%
COCCNC(=O)c1ccc(CN2CCc3ccccc3C2)cc1	-4.0	2.1%	u	-1.6	4.0%
CC1CN(C(=O)Nc2ccc3c(c2)OCO3)CC(C)O1 (centres undefined)	44.7*	x	67.0%	50.0*	-10.3%
COc1ccc(CCC(=O)N2CCN(S(=O)(=O)c3ccc4ccccc4c3)CC2)cc1	-1.5	-27.8%	u	-17.8	6.8%
COCCn1c(SCC(=O)c2ccc(Cl)cc2)nnc1C(C)C	1.1	-10.0%	31.0%	0.6	-6.6%
CCOC(=O)C1(CCCc2ccccc2)CCN(C(=O)CN2CCOC2=O)CC1	8.5	10.5%	14.7µM*	9.0	-4.5%
CCOC(=O)N1CCC(NC(=O)c2cc(COc3ccc(F)cc3Cl)on2)CC1	10.8	u	34.9%	5.0	2.9%
CSc1ccccc1NC(=O)c1cnc2scc(C)n2c1=O	25.0*	11.2%	9.8%	28.0*	-60.5%
CC(=Nc1ccccc1)C1=C(O)CC(C)(C)CC1=O	21.6*	13.8%	u	44.7	x
O=S(=O)(c1ccc(F)cc1)N1CCN(CC2CC3C=CC2C3)CC1 (centres undefined)	-3.3	u	u	-3.9	-2.1%
CC1CCN(c2nc(N(C)c3ccccc3)nc(N)c2[N+](=O)[O-])CC1	11.1*	u	1.7%	27.0	-3.4%
Brc1ccc(-c2cn3ccccc3n2)s1	31.5*	x	268.8%	70.4*	-102.6%
Cc1ccc(NC(=O)Nc2ccc(C(=O)N3CCOCC3)cc2)cc1	-1.3	20.0%	x	16.2	-17.3%
SMILES	CHX counter	Pf growth 48h	Pf growth 96h	Shiga toxin inh	NS1 function inh
CCOc1ccc(NC(=O)Cc2c(C(=O)O)n(C)c3ccccc23)cc1	-2.8	-1.6%	36.0%	-0.7	6.1%
Cc1ccc2nc(SC(C)C(=O)N3CC(C)OC(C)C3)[nH]c2c1 (centres undefined)	34.6	u	-30.0%	32.5	x
Cc1ccc(-c2nnc(CSc3nc(C(C)C)nc4sc(C)c(C)c34)o2)cc1	3.7	0.4%	u	-7.7	-1.0%
COc1ccc(/C=C/C(=O)c2c(O)c(OC)c3occc3c2OC)cc1	14.7*	u	21.8%	20.2	-0.4%
CC1(C)CC(=O)C2=C(C1)N(CC1CCCO1)C(=O)C2(NC(=O)c1cccnc1)C(F)(F)F (centres undefined)	1.0	-1.1%	x	2.2	-0.9%
COc1cc(NC(=O)c2ccc(C)cc2C)ccc1NC(=O)c1cccs1	27.2	16.4%	70.4%	21.0	1.5%
CC(C)(C)SCCNC(=O)c1ccc(CN2CCc3ccccc3C2)cc1	44.0*	-37.2%	-3.3%	53.5*	0.1%
CCOc1ccc(NC(=O)c2cccnc2SC)cc1	22.1*	68.5%	55.2%	20.3	x
Cc1cc(C)n2nc(SCc3c(F)cccc3Cl)nc2n1	13.0	-20.3%[0.00184 µM]	u	22.5	-45.5%
Cc1ccn(CC(C)C(=O)O)n1 (centres undefined)	-1.2	-45.3%	158.8%	18.3	-0.5%
CSc1ncc(C(=O)Nc2ccccc2C)c(C)n1	-2.5	10.2%	-17.4%	7.5	2.3%
O=C(CC(Nc1ccccc1)c1ccc(F)cc1)c1ccccc1 (centres undefined)	72.9*	10.3%	2.62µM*	55.9*	13.3%
O=C(O)CC(Cc1ccc(Br)cc1)C(=O)Nc1ccccc1 (centres undefined)	0.9	-4.8%	u	13.0	12.1%
Cc1cccc(-c2nc(-c3ccncc3)no2)c1	40.1*	197.7%	10.4µM*	132.8*	-25.1%
Cc1ccccc1Nc1nc(N)nc(COC(=O)c2cccc(S(=O)(=O)N(C)c3ccccc3)c2)n1	-2.3	u	5.86µM*	12.6	-17.0%
CCn1cc(Br)c(C(=O)Nc2ccc(OC)cc2)n1	21.3*	83.7%	x	30.1	-5.3%
O=C(Nc1ccc2oc(=O)ccc2c1)c1ccc(-c2cccc([N+](=O)[O-])c2)o1	11.2	4.15µM*	u	62.5	4.3%
O=[N+]([O-])c1ccccc1N/N=C/c1cccc(O)c1O	29.8*	217.5%	442.0%	115.2*	2.2%
COC(=O)C1=C(C)NC2=C(C(=O)CC(C)(C)C2)C1c1ccccn1 (centres undefined)	-1.3	-3.9%	9.28µM*	12.5	-0.4%
CCOc1cc(C)cc2oc(=O)cc(-c3ccccc3)c12	-3.9	-18.5%	x	-34.0	-72.8%
COc1ccc(-c2nc(CS(=O)CC(=O)N3CCOCC3)c(C)o2)cc1OC (centres undefined)	-5.4	7.1%	u	-7.5	-1.9%
Cc1ccc(C(=O)N2CCN(S(=O)(=O)c3ccc(Br)cc3)CC2)o1	-5.1	6.57µM*	u	-6.0	-20.7%
O=C(CCCOc1cccc(Br)c1)NCCOc1ccccc1	-2.6	-0.7%	11.2%	-3.2	-40.9%
Cc1cc(C)cc(-c2nc(-c3ccncc3)no2)c1	11.0*	x	u	64.8	-37.0%
O=C(O)[C@H]1NCCC[C@H]1C(=O)O	x	x	x	x	1.0%
SMILES	CHX counter	Pf growth 48h	Pf growth 96h	Shiga toxin inh	NS1 function inh
CN1CCCN(C2C3CC4CC(C3)CC2C4)CC1 (centres undefined)	-2.0	-16.8%	16.9%	-21.9	0.9%
Cc1ccc(OCCCC(=O)NCc2ccco2)c(C)c1	3.5	4.15µM*	11.0%	4.4	-6.1%
CCOC(=O)c1ccc(-n2ncc(C(=O)OCC)c2N)cc1	21.3*	26.4%	u	33.5	u
Cc1ccc2[nH]c(=O)c(-c3nc4ccccn4c3NCc3ccco3)cc2c1	29.7	32.7%	4.65µM*	33.2	0.9%
COc1cc(OC)c(-c2sc(Nc3ccccc3)n[n+]2-c2ccc(F)cc2)cc1OC	-2.1	10.9%	19.7%	-5.3	-6.9%
COc1cc(CCC(=O)N2CCN(c3ncccn3)CC2)cc(OC)c1OC	-0.5	-5.9%	-21.1%[5.75 µM]	1.2	x
O=[N+]([O-])c1ccc(-c2ccc(S(=O)(=O)NCCN3CCCC3)cc2)cc1	-2.4	u	0.6%	-12.6	x
CC1CCN(CC(=O)c2ccccc2Cl)CC1	13.8	u	u	31.0*	7.7%
